Screening results from PubChem BioAssay.
The list is not random: actives were taken first. Their share in the collection is about 5.7%.
RORgamma inh = qHTS for inhibitors of ROR gamma transcriptional activity | Nuclear receptor ROR-gamma (Mus musculus), P51450 | Drosophila S2 Gal4-RORgamma UAS-luciferase reporter, 20 h | Potency, µM (titrated, usually from 53.6 µM), for inactives: at the top dose activity change, negative = inhibition, most hits filed as inhibitors | actives 5.4% (n = 310,000); note: nearly all actives have a fitted effect of over 60% in size
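Using a luciferase readout, inhibitors were identified by reduced reporter activity in Drosophila cells coexpressing a copper-inducible Gal4–ROR gamma fusion and UAS-driven Photinus luciferase, incubated 20 hr after 700 uM copper sulfate.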
NPSR antagonist = qHTS Assay for Antagonists of the Neuropeptide S Receptor: cAMP Signal Transduction; actives 1% (n = 220,000); CHO-NPSR cells, cAMP TR-FRET, antagonist mode; AID 1461, 2008; Potency, µM (highest dose often 38.3 µM), for the others: at the top dose activity change, negative = inhibition, actives largely listed as inhibitors; note: nearly all actives have a fitted effect of over 50% in size
Gal4-VP16 FLuc = VP16 counterscreen qHTS for inhibitors of ROR gamma transcriptional activity | actives 3.5% (n = 310,000) | Potency, µM (titrated, usually from 53.6 µM), inactives show at the highest dose activity, negative = inhibition, actives largely listed as inhibitors | AID 2546, 2010 | Drosophila S2 Gal4-VP16 UAS-luciferase, luminescence, 20 h;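 note: Gal4-VP16 expression switched on by copper sulfate through the metallothionein promoter; nearly all actives have a fitted effect of over 50% in size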
B2AR arrestin = qHTS assay of beta-arrestin-biased ligands of beta2-adrenergic receptor | Beta-2 adrenergic receptor (Homo sapiens), P07550 | beta-arrestin recruitment to beta2AR, cell-based reporter | Potency, µM (top dose mostly 46.1 µM), for inactives: top-dose activation, most hits filed as activators | actives 0.02% (n = 330,000) | AID 492947, 2010;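 note: 0% = DMSO controls and full agonism = EC100 isoproterenol or metaproterenol; nearly all actives have a fitted effect of over 65% in size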
Target sequence (P07550 whole entry, looked up): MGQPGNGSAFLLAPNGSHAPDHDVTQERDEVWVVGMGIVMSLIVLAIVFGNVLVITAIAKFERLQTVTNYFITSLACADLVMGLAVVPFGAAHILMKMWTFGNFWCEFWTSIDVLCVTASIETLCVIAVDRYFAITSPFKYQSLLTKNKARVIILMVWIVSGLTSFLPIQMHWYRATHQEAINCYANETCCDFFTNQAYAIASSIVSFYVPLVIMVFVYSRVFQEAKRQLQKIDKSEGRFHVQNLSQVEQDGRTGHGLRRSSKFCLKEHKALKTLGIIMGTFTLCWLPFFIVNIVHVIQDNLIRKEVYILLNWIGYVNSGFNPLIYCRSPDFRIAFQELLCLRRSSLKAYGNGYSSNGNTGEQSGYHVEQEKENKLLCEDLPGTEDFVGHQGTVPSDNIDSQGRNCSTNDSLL
Active calls of the source: *; ? = inconclusive; . = no result given; [ ] = remark or other dose. Calls come from the whole dose curve; as a rule, active = well fitted curve in the direction sought with a large enough effect; inconclusive = small, poorly fitted or top-dose-only effect, or another doubt; inactive = no such curve, though single readings can be large; an effect the other way counts as inactive or inconclusive. Unless noted, % is set by controls: 0 for no effect and ±100 for the full control effect; potency is the fitted concentration of half-maximal effect.

SMILES	RORgamma inh	NPSR antagonist	Gal4-VP16 FLuc	B2AR arrestin
Cc1ccc(C)c(NC(=S)Nc2cccnc2)c1	?	21%	-5%	0%
CN(C)c1cccc(-c2nnc(SCCCC#N)o2)c1	11µM*	-12%[46.1 µM]	?	0%
O=C(N/N=C/c1cc([N+](=O)[O-])ccc1Cl)c1cc(-c2ccccc2)nc2ccccc12	14%	-14%	3%	1%
CCCCC1=CC2=C(c3ccco3)C(=O)C(C)(OC(=O)c3ccc(OC)cc3)C(=O)C2=CN1Cc1ccc(OC)cc1 (stereo unspecified)	-6%	-54%	?	5%
FC(F)(F)c1cccc(Oc2cc(C(F)(F)F)nc(-c3ccccn3)n2)c1	-9%	-6%[46.1 µM]	6%	-1%
O=C(NC(=S)N1CCCCCC1)c1ccccc1Cl	0.79µM*	-28%	1µM*	?
CN1[C@@H]2CCC[C@H]1CC(NC(=O)c1nn(C)c3ccccc13)C2 (stereo partly specified)	.	.	.	-1%
O=C(Nc1ccncc1)Nc1cccc(C(F)(F)F)c1	?	.	-22%	0%
CCCC(=O)NC(=S)Nc1ccccc1F	4µM*	0%[46.1 µM]	?	0%
CC(C)CO/N=C1/[C@H]2O[C@@H]2[C@@H](O)[C@H]2[C@H]1CCn1c(=O)n(Cc3cc4c(cc3Cl)OCO4)c(=O)n12	17%[10 µM]	.	-7%[10 µM]	.
Cc1cc(C)n2nc3nc4c(cc3c2n1)CCCC4	8%	-1%[46.1 µM]	17%	-1%
c1ccc(-c2nc(CSc3n[nH]c(-c4cccs4)n3)cs2)cc1	32µM*	-7%[46.1 µM]	5%	0%
CC1CC(C)CN(CCCNC(=O)c2ccc3c(c2)NC(=O)CS3)C1 (stereo unspecified)	-9%	.	-6%	0%
Cc1cc(-c2nnc(SCC(=O)Nc3nc(-c4ccccc4)cs3)o2)no1	14µM*	-8%	-10%	-1%
Cc1cc(NC(=O)CN2CCOCC2)n(-c2nc3ccccc3s2)n1	3.5µM*	-19%[46.1 µM]	1%	.
O=C(O)c1ccc(S(=O)(=O)NC2CCCc3ccccc32)cc1 (stereo unspecified)	20%	-1%[46.1 µM]	-9%	0%
COC(=O)c1ccc(C(=O)OC)c(NC(=S)N2CCC(N3CCCCC3)CC2)c1	-19%	1%	-1%	0%
CC(=O)c1cn(CC(=O)Nc2cccc(C)c2C)c2ccccc12	?	-2%	13µM*	-1%
Cc1cc2c(c(=O)n1-c1ccccc1)C1O[C@](c3ccsc3)(Cc3cc(C#N)ccc31)O2	17%[10 µM]	.	-4%[10 µM]	-1%[9.22 µM]
C=CCNC(=O)C1CC1(c1ccccc1)c1ccccc1 (stereo unspecified)	-2%	6%	-27%	3%
Cc1cc(C(=O)N/N=C/c2cc([N+](=O)[O-])ccc2O)c2ccccc2n1	2.8µM*	-5%	4.5µM*	-1%
COC(=O)[C@@]1(Cc2ccc(F)cc2)[C@H]2c3cc(C(=O)N(C)C)n(Cc4ccc(OC(F)(F)F)cc4)c3C[C@H]2CN1C(=O)c1ccccc1	?	-33%	-2%	0%
CCN(CC)c1ccc2cc(-c3nc4ccccc4[nH]3)c(=O)oc2c1	2.8µM*	?	-7%[0.365 µM]	3%
COc1ccc(/C=N/Nc2nccnc2Cl)c(OC)c1	?	-12%	?	0%
COc1cccc(NC(=S)NC(=O)Cc2ccc(Cl)cc2)c1	7.1µM*	.	7.1µM*	13%
SMILES	RORgamma inh	NPSR antagonist	Gal4-VP16 FLuc	B2AR arrestin
FC(F)(F)c1ccc(NC(=S)NCc2ccccc2)cc1	4.5µM*	-42%	?	0%
C/C(=N/NC(N)=S)c1ccc(Br)s1	1.1µM*	?	5µM*	?
Cc1cccc(C(=O)N/N=C/c2ccc[nH]2)c1	7.9µM*	-2%	13µM*	3%
CCCOc1ccc(C(=O)Nc2ccc(NC(=O)c3cccs3)cc2)cc1	6%	.	-7%	1%
Cn1c2c(c(=O)c3ccccc31)CCC(C)(C)O2	-1%	5%	-3%	1%
O=C(N/N=C/c1c[nH]c2ccccc12)c1cccc(Cl)c1	?	.	?	0%
Oc1ccc(/C=N/Nc2cc(N3CCOCC3)nc(N3CCOCC3)n2)cc1O	-1%	8%	?	0%
O=C(CSc1cccc(C(F)(F)F)c1)Nc1cc(S(=O)(=O)N2CCCC2)ccc1Cl	?	-36%	-7%	-1%
Cc1nc2c(ccc3nc(NC(=O)c4ccc5c(c4)OCCO5)sc32)s1	0.2µM*	-16%[46.1 µM]	0.089µM*	0%
CC(C)COC[C@H](CN(Cc1ccccc1)c1ccccc1)N1CCCC1	-25%[16.9 µM]	.	-10%[17 µM]	.
Cc1onc(-c2ccccc2Cl)c1C(=O)N1CCC(C)CC1	-17%	.	1%	0%
Cc1ccn2c(Nc3ccccc3C)c(-c3ccccn3)nc2c1	14µM*	?	?	?
CCOc1ccc(-n2c(SCc3cc(=O)oc4cc(C)ccc34)nnc2-c2cccnc2)cc1	16%	0%	-4%	-2%
S=c1[nH]nc(C2CCCCC2)n1/N=C/C(Cl)=C\c1ccccc1	2µM*	-38%	5.6µM*	10%
C=CCOc1ccc(/C=N\NC(N)=S)cc1	32%	-10%	24%	0%
FC(F)Oc1ccc(NC(=S)NCCc2ccccn2)cc1	4.5µM*	-6%	5µM*	0%
COc1ccc(C2CC(=O)C(C(c3ccc(O)cc3)C3C(=O)CC(c4ccc(OC)cc4)CC3=O)C(=O)C2)cc1 (stereo unspecified)	17%	-41%	4%	2%
Cc1nc2cnc(N3CCOCC3)nc2n(C[C@H]2CCCO2)c1=O	2%	.	-9%	.
CN1CCN(C(=S)c2cn(CCOc3ccccc3F)c3ccccc23)CC1	14µM*	42%	-8%	0%
O=C(N/N=C\C=C\c1ccc2c(c1)OCO2)c1ccc(F)cc1	2.2µM*	-14%	5.6µM*	0%
CN(C)S(=O)(=O)Oc1ccsc1C(=O)Nc1ccc(Cl)cc1	-41%	-13%[46.1 µM]	25µM*	-1%
COc1ccc(CNc2ccc(S(N)(=O)=O)cc2)c(OC)c1OC	?	3%[46.1 µM]	20µM*	-1%
CCc1ccc(-c2cn3nc(C)c(C)nc3n2)cc1	7.1µM*	-4%[46.1 µM]	?	0%
COc1cc(C(=O)NC(=S)NNC(=O)[C@H]2C[C@@H]2c2ccccc2)cc(OC)c1OC	11µM*	4%	-14%	0%
COc1ccc(C(CC(=O)c2ccc(O)cc2)S(=O)(=O)c2ccc(C)cc2)cc1 (stereo unspecified)	1.8µM*	-29%[46.1 µM]	10µM*	-1%
COc1ccc(-c2ccc(/C=C3/C(=N)N4C(C)=CSC4=NC3=O)o2)c([N+](=O)[O-])c1	11µM*	-22%	?	-2%
COc1ccc(CC2=CC(=O)c3ccccc3C2=O)cc1	7.1µM*	.	10µM*	0%
Cc1ccc2c(c1)C(c1ccccc1)N(C(=O)c1cccc([N+](=O)[O-])c1)CC(=O)N2 (stereo unspecified)	46%	.	-8%	0%
CCOc1ccc(-c2c(C(=O)N/N=C/c3cccnc3)nnn2-c2nonc2N)cc1	0%	.	-13%	0%
